Inconclusive results are not listed. Entries that show only a call come without a potency. Calls of active or inactive are those of the source. Calls come from the whole dose curve; as a rule, active = well fitted cell-killing curve with a large enough effect in the repeat runs; inconclusive = weak or mixed curves, or effect the other way; inactive = flat fitted curve, though single readings scatter.
Assay: cAMP Responsive Elements (CRE) small molecule antagonists, cell-based qHTS assay: qHTS cell viability counter screen (AID 2060913); note: nearly all actives have a fitted effect of over 40% in size
Details: CRE-bla HEK293T viability, CellTiter-Glo luminescence, 5 h; series mostly up to 92.4 µM
In short: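 Cytotoxicity read in the same wells as the CRE-bla HEK293T antagonist assay: after 3 h compound with 0.25 uM NKH477 final and 2 h beta-lactamase substrate, CellTiter-Glo luminescence measured.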

With `C1=Cc2ccccc2C1` as the compound, how does the Potency read?
Its Potency is “inactive”.

Which Potency does the source give for `CCCCCC(N)=O` here?
The Potency was “inactive”.

With `COC(=O)CCCCC(CCSS/C(CCO)=C(\C)N(C=O)Cc1cnc(C)nc1N)SC(C)=O` (stereo unspecified) as the compound, how does the Potency read?
The Potency was “inactive”.

Which Potency does the source give for `Nc1cc([N+](=O)[O-])ccc1C(=O)O` here?
The Potency was “inactive”.

Which Potency does the source give for `CCCOCC(C)O` (stereo unspecified) here?
Its Potency is “inactive”.

Which Potency does the source give for `CN(C)CCCNCCCN(C)C` here?
The Potency was “inactive”.

Which Potency does the source give for `C[Si](Cl)(c1ccccc1)c1ccccc1` here?
The Potency was “inactive”.

With `c1ccc2occc2c1` as the compound, how does the Potency read?
The Potency was “inactive”.

With `CN(C)CCCN` as the compound, how does the Potency read?
Its Potency is “inactive”.

With `CC(=O)OCc1ccco1` as the compound, how does the Potency read?
Its Potency is “inactive”.

Which Potency does the source give for `C/C=C(\C)C(=O)OCc1ccccc1` here?
Its Potency is “inactive”.

For `Cc1ccc2ccc(Cl)cc2n1`, which Potency is on record?
Its Potency is “inactive”.

With `Cc1cccc(Nc2ccccc2)c1` as the compound, how does the Potency read?
The Potency was “inactive”.

Which Potency does the source give for `NCCCOCCOCCOCCCN` here?
Its Potency is “inactive”.

With `C=C(C)[C@H]1CC=C(C)C(=O)C1` as the compound, how does the Potency read?
Its Potency is “inactive”.

For `O=C(O)c1c(Cl)ccc(Cl)c1Cl`, which Potency is on record?
The Potency was “inactive”.

With `COc1cc(C(=O)NS(=O)(=O)c2ccccc2C)ccc1Cc1cn(C)c2ccc(NC(=O)OC3CCCC3)cc12` as the compound, how does the Potency read?
Its Potency is “inactive”.

With `NS(=O)(=O)c1cc2c(cc1Cl)CN(C1CCCCC1)C2=O` as the compound, how does the Potency read?
The Potency was “inactive”.

For `CO`, which Potency is on record?
The Potency was “inactive”.

With `C=CCCCCCCCC` as the compound, how does the Potency read?
The Potency was “inactive”.

With `O=C1OC(=O)c2c(Cl)c(Cl)c(Cl)c(Cl)c21` as the compound, how does the Potency read?
Its Potency is “inactive”.

With `CC(=O)S[C@H](C(=O)N[C@H]1Cc2ccccc2[C@H]2CCC[C@@H](C(=O)O)N2C1=O)C(C)C` as the compound, how does the Potency read?
Its Potency is “inactive”.

For `CCCCc1ccc(Cl)cc1`, which Potency is on record?
The Potency was “inactive”.

With `CC(=O)[C@@]1(O)CC[C@H]2[C@@H]3C[C@H](C)C4=CC(=O)CC[C@]4(C)[C@H]3CC[C@@]21C` as the compound, how does the Potency read?
The Potency was “inactive”.

Which Potency does the source give for `CCN(CC)c1ccc(C=O)c(O)c1` here?
Its Potency is “inactive”.

Which Potency does the source give for `CN(C)CCN1C(=O)c2ccccc2N(C)c2ccccc21` here?
The Potency was “inactive”.
